Measured values published in paper PMC7862700, “An all-to-all approach to the identification of sequence-specific readers for epigenetic DNA modifications on cytosine”.

Key:
Experiment in all cases: DAPPL (digital affinity profiling via proximity ligation, sequencing); 10 mM Tris-HCl pH 7.5, 50 mM NaCl, 1 mM DTT, 4% glycerol, room temperature, 30 min; GST-TFs on glutathione beads, 16-mer random dsDNA library, 0.1% formaldehyde crosslink after washing; high values mean tight binding
Details in all cases: protein: recombinant; tags: N-terminal GST; dsDNA, one strand shown
FLI1 = molecular target: T1, FLI1 (Homo sapiens, UniProt Q01543 1-452)
T1 sequence: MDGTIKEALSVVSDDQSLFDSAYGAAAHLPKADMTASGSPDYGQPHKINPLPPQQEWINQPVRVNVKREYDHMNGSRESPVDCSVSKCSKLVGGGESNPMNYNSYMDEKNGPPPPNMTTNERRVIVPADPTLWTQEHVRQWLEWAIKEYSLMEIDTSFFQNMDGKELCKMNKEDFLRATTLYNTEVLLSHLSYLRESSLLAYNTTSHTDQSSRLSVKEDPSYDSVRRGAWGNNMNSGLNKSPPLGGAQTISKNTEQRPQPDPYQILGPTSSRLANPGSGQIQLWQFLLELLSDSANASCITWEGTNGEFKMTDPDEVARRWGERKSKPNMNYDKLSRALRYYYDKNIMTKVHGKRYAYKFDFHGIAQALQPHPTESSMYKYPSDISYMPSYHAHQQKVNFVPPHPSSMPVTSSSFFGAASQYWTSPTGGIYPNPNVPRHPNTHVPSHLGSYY
Procedure, shortened: (§1)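 Human transcription factors were made in yeast as GST fusions, captured on glutathione beads and barcoded with DNA. With a tag-only sample included, the pool was incubated with 200 nmole of a random double-stranded 16-mer DNA library in Tris/NaCl/DTT/glycerol buffer at room temperature for 30 min, then crosslinked with 0.1% formaldehyde after washing, ligated by proximity, amplified and sequenced. For binding signal, each hexamer's read frequency for a factor is divided by its frequency for the tag-only sample.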

SPIC = molecular target: T2, SPIC (Homo sapiens, UniProt Q8N5J4 1-248)
T2 sequence: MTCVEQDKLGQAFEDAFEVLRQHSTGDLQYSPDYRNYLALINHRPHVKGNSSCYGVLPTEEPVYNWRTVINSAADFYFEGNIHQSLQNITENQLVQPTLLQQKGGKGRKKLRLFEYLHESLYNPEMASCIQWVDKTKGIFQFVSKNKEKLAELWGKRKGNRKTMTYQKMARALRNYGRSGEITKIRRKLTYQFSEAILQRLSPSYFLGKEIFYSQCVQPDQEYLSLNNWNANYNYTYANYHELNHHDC
Procedure, shortened: as §1

ELF4 = ELF4 (Homo sapiens, UniProt Q99607 1-663)
Sequence of ELF4 (Q99607 whole entry): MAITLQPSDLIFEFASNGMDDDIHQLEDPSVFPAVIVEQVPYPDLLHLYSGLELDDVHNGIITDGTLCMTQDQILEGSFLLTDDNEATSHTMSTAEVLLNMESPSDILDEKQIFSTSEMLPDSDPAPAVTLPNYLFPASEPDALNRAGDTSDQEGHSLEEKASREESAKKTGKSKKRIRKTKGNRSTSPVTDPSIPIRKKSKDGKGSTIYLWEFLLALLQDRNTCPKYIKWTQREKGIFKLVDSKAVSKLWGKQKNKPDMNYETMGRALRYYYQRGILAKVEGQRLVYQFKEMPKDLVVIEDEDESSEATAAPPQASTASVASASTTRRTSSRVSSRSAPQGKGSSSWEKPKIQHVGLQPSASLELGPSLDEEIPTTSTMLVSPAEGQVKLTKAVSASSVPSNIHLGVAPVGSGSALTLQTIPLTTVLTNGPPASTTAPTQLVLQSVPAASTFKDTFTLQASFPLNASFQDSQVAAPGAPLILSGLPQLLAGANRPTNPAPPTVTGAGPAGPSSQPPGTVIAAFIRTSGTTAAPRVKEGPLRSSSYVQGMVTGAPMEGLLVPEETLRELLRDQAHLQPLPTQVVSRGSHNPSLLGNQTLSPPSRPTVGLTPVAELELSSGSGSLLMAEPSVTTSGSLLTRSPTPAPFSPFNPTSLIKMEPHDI
Procedure, shortened: as §1

ETV2 = molecular target: T3, ETV2 (Homo sapiens, UniProt O00321 1-342)
T3 sequence: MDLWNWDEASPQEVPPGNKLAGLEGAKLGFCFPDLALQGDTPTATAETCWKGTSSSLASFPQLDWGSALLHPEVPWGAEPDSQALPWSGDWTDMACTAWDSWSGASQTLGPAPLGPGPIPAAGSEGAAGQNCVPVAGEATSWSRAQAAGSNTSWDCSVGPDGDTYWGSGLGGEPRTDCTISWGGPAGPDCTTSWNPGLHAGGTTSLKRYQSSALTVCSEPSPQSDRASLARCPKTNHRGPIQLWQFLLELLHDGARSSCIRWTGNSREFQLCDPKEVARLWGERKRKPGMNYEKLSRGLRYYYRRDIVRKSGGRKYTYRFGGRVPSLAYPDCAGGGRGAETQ
Procedure, shortened: as §1

ELK1 = molecular target: T4, ELK1 (Homo sapiens, UniProt P19419 1-428)
T4 sequence: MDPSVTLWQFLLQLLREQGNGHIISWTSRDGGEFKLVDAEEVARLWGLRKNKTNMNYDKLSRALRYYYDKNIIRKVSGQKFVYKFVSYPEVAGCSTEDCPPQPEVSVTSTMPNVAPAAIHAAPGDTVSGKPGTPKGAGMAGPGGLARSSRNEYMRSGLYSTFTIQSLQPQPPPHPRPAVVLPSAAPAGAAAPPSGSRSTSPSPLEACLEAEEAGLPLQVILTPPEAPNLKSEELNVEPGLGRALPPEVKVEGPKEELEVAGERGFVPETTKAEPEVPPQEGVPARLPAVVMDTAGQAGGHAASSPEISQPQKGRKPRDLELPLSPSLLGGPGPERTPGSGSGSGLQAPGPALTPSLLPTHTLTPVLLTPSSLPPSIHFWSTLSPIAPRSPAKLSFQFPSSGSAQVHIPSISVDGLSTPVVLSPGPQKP
Procedure, shortened: as §1

GABPA = molecular target: T5, GABPA (Homo sapiens, UniProt Q06546 1-454)
T5 sequence: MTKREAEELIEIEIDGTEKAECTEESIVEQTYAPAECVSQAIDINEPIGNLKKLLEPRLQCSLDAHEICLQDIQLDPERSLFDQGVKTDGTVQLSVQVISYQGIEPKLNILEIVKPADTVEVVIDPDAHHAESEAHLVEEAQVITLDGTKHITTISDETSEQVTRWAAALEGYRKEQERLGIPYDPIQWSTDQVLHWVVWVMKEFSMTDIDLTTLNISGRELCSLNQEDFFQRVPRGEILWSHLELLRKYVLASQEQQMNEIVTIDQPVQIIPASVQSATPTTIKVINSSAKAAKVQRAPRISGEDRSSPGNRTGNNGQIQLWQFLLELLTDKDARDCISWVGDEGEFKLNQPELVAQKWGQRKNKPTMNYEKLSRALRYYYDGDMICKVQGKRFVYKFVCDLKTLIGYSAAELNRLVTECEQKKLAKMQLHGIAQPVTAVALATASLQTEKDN
Procedure, shortened: as §1

ELF1 = ELF1 (Homo sapiens, UniProt P32519 1-619)
Sequence of ELF1 (P32519 whole entry): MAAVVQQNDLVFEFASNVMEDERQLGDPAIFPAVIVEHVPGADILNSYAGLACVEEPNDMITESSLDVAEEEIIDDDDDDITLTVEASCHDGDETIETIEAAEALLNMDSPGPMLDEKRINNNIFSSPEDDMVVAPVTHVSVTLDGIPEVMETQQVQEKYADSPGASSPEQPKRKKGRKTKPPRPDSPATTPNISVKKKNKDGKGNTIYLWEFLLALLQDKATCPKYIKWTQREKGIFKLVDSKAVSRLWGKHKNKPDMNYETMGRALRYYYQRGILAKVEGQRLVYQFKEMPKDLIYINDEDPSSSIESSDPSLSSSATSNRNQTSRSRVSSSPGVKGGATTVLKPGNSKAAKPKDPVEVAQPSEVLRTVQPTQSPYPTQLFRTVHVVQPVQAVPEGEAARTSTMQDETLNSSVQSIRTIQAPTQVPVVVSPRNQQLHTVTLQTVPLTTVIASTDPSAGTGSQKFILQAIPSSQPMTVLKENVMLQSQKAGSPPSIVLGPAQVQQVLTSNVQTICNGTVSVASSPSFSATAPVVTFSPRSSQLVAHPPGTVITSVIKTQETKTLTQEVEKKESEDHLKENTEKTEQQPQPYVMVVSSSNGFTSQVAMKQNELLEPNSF
Procedure, shortened: as §1

EHF = molecular target: T6, EHF (Homo sapiens, UniProt Q9NZC4 1-300)
T6 sequence: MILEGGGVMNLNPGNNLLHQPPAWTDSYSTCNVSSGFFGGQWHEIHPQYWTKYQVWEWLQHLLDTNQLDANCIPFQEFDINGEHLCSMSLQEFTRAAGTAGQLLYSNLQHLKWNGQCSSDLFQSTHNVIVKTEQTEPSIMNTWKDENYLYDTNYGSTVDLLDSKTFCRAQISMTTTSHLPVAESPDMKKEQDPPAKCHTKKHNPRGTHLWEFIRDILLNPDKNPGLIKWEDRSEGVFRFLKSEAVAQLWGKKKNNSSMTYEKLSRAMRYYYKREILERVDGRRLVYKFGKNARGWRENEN
Procedure, shortened: as §1

SPIB = SPIB (Homo sapiens, UniProt Q01892 1-262)
Sequence of SPIB (Q01892 whole entry): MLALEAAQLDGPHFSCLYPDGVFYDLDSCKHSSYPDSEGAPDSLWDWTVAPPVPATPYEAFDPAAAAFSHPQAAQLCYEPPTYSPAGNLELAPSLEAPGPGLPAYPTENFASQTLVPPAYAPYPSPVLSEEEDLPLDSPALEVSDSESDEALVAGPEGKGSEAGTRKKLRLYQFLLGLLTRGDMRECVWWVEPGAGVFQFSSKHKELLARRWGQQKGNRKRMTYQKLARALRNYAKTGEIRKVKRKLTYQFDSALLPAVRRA
Procedure, shortened: as §1

ELK3 = molecular target: T7, ELK3 (Homo sapiens, UniProt P41970 1-407)
T7 sequence: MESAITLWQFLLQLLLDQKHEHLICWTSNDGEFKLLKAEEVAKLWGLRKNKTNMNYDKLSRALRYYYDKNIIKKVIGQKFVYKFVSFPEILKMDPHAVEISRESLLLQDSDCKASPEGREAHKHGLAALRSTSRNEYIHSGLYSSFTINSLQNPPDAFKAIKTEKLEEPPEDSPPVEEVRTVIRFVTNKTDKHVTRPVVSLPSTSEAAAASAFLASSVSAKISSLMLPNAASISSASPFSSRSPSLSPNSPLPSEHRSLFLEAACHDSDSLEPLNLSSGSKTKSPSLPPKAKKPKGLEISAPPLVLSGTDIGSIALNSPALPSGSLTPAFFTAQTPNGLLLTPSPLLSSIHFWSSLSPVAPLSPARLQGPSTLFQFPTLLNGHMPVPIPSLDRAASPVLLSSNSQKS
Procedure, shortened: as §1

ELK4 = molecular target: T8, ELK4 (Homo sapiens, UniProt P28324-2 1-405)
T8 sequence: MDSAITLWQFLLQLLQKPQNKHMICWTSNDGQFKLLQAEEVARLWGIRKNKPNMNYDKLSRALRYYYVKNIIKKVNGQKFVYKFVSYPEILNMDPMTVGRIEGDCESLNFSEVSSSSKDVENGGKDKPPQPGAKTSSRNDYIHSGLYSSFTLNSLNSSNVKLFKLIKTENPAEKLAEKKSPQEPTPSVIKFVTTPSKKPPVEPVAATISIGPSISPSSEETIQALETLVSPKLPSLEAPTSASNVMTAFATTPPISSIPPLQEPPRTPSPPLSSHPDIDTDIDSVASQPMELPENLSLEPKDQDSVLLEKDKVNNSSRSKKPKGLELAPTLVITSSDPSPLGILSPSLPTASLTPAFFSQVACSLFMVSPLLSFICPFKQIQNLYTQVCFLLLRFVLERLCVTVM
Procedure, shortened: as §1

ELF3 = molecular target: T9, ELF3 (Homo sapiens, UniProt P78545 1-371)
T9 sequence: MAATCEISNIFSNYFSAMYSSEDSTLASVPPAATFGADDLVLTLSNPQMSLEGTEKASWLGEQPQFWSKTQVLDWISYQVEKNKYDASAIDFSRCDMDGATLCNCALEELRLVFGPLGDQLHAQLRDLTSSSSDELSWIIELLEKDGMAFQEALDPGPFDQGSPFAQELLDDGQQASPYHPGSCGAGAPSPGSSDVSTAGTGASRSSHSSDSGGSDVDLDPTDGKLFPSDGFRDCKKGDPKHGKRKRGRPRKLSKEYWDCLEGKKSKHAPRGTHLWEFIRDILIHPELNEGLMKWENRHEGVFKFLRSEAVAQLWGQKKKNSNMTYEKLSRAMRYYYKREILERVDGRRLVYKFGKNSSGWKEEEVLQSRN
Procedure, shortened: as §1

ERF = molecular target: T10, ERF (Homo sapiens, UniProt P50548 1-548)
T10 sequence: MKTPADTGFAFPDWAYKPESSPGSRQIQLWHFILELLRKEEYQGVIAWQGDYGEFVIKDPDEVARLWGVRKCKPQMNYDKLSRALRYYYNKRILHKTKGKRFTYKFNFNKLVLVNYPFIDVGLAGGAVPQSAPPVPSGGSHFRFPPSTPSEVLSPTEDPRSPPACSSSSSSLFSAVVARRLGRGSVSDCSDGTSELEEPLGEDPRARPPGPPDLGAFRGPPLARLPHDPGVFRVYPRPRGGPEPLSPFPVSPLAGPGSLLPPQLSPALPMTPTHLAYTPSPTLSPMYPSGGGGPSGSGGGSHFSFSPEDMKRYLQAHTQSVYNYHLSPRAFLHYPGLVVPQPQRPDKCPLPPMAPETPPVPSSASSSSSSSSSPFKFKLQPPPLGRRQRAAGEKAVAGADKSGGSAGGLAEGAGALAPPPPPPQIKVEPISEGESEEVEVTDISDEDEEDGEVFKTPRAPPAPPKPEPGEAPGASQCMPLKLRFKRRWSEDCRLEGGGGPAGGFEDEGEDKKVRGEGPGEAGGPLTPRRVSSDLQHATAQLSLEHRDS
Procedure, shortened: as §1

ETV3L = molecular target: T11, ETV3L (Homo sapiens, UniProt Q6ZN32 1-361)
T11 sequence: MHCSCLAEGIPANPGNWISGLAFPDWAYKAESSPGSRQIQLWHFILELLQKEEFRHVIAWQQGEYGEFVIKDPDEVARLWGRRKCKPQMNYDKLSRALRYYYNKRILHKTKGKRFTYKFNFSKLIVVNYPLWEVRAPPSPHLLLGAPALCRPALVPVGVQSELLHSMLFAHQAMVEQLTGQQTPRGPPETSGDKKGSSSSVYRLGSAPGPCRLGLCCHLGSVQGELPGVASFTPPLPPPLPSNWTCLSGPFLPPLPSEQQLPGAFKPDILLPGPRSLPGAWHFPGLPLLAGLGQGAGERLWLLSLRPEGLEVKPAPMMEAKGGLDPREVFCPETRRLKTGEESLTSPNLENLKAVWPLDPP
Procedure, shortened: as §1

ETS2 = molecular target: T12, ETS2 (Homo sapiens, UniProt P15036 1-469)
T12 sequence: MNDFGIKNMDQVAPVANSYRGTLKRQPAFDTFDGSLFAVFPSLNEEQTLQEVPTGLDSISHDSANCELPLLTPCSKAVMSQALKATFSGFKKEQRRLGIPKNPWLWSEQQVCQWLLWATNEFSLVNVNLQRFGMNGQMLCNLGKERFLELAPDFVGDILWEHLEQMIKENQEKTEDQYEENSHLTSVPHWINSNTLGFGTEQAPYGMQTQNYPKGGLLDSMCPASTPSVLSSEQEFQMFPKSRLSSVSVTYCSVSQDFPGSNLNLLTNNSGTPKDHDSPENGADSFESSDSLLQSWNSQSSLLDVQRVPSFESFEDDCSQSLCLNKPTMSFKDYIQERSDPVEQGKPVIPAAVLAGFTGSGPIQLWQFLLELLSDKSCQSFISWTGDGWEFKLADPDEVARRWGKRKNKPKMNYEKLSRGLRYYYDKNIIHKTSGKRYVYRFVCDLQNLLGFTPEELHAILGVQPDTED
Procedure, shortened: as §1

ETV7 = molecular target: T13, ETV7 (Homo sapiens, UniProt Q9Y603 1-341)
T13 sequence: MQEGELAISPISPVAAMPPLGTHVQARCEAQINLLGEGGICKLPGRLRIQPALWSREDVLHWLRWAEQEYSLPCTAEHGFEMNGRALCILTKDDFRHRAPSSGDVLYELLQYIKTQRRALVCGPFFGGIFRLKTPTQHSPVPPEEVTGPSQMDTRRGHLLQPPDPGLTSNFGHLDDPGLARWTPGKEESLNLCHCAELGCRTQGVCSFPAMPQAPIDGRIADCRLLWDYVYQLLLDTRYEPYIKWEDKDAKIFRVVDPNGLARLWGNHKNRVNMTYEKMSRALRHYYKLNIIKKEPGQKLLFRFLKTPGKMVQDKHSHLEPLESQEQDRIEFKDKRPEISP
Procedure, shortened: as §1

ETV6 = ETV6 (Homo sapiens, UniProt P41212 1-452)
Sequence of ETV6 (P41212 whole entry): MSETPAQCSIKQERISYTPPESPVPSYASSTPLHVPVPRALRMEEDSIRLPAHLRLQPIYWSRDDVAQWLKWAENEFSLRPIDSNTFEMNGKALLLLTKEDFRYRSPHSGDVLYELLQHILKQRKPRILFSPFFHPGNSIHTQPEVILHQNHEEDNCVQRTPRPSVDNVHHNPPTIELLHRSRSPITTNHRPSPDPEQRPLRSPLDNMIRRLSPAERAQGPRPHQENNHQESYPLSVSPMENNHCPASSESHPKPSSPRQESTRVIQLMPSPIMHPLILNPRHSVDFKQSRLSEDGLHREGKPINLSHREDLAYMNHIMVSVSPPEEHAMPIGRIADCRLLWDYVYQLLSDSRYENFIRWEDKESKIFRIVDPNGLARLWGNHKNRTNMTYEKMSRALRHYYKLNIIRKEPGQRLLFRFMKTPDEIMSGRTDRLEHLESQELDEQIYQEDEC
Procedure, shortened: as §1

## TGGCGT
FLI1
  binding signal: 1.01 fold enrichment (6-mer frequency, TF over GST control)
SPIC
  binding signal: 1.04 fold enrichment (6-mer frequency, TF over GST control)
ELF4
  binding signal: 1.01 fold enrichment (6-mer frequency, TF over GST control)
ETV2
  binding signal: 1.05 fold enrichment (6-mer frequency, TF over GST control)

## TTGACG
FLI1
  binding signal: 1.19 fold enrichment (6-mer frequency, TF over GST control)
ELK1
  binding signal: 1.16 fold enrichment (6-mer frequency, TF over GST control)
GABPA
  binding signal: 1.08 fold enrichment (6-mer frequency, TF over GST control)
ELF1
  binding signal: 1.1 fold enrichment (6-mer frequency, TF over GST control)
EHF
  binding signal: 1.2 fold enrichment (6-mer frequency, TF over GST control)
SPIB
  binding signal: 1.11 fold enrichment (6-mer frequency, TF over GST control)
ELK3
  binding signal: 1.08 fold enrichment (6-mer frequency, TF over GST control)
ELF4
  binding signal: 1.15 fold enrichment (6-mer frequency, TF over GST control)
ELK4
  binding signal: 1.21 fold enrichment (6-mer frequency, TF over GST control)
ETV2
  binding signal: 1.23 fold enrichment (6-mer frequency, TF over GST control)
ELF3
  binding signal: 1.21 fold enrichment (6-mer frequency, TF over GST control)
ERF
  binding signal: 1.27 fold enrichment (6-mer frequency, TF over GST control)
ETV3L
  binding signal: 1.12 fold enrichment (6-mer frequency, TF over GST control)
ETS2
  binding signal: 1.08 fold enrichment (6-mer frequency, TF over GST control)
ETV7
  binding signal: 1.19 fold enrichment (6-mer frequency, TF over GST control)
ETV6
  binding signal: 1.15 fold enrichment (6-mer frequency, TF over GST control)
